High-throughput results as filed in PubChem BioAssay.
This is a sample that favours compounds with a hit; in the whole collection about 3.4% have one here.
PLCg1 inh = blocks human PLC-gamma1 enzyme activity | P19174 | purified PLC-gamma1, fluorogenic substrate, fluorescence | inhibition, % at 12.2 µM | hit rate 0.84% among 370,000 | AID 720700; in the data active means inhibition above about 9.5%
ADAM10 inh = ADAM10 inhibition, QFRET primary screen. O14672. recombinant ADAM10, EDANS/DABCYL FRET peptide cleavage, 3 h. inhibition, % at 7 µM. hit rate 0.62% among 370,000. AID 720582;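 active means inhibition above a per-campaign cutoff equal to the mean of compounds falling between control-based bounds plus 3 SD, cut at about 20% in these data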
HGIII-sPLA2 inh = Inhibits HGIII-sPLA2 liposome hydrolysis, primary screen; hit rate 0.56% among 370,000; Q9NZ20; QFRET BODIPY PC-A2 liposome hydrolysis, fluorescence; AID 743126; inhibition, % at 12.2 µM;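 active means inhibition above mean plus 3 SD of compounds lying within the high and low control bounds, cut at about 19% in these data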
PLCb3 inh = inhibitors of human phospholipase C beta3; Purified PLC-beta3, fluorogenic substrate, fluorescence; inhibition, % at 12.2 µM; hit rate 0.18% among 370,000; AID 720704; in the data active means inhibition above about 11%
proKLK7 act = proKLK7 (human) activation, primary screen | AID 652039 | purified proKLK7, EDANS-DABCYL substrate fluorescence; 100% is mature enzyme control, 0% vehicle | hit rate 0.9% among 370,000 | P49862 | activation, % at 7 µM;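 active means activation above the mean of all tested compounds plus 3 SD, computed per campaign excluding outliers beyond control limits, cut at about 13% in these data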
ADAM17 inh = ADAM17 inhibition, QFRET primary screen; inhibition, % at 6.95 µM; hit rate 0.83% among 370,000; P78536; AID 720648; recombinant ADAM17, EDANS/DABCYL FRET peptide cleavage;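 active means inhibition above the mean of compounds lying between control limits plus 3 SD, set per campaign, cut at about 8.5% in these data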
Target sequence (P78536 215-824 limits assumed): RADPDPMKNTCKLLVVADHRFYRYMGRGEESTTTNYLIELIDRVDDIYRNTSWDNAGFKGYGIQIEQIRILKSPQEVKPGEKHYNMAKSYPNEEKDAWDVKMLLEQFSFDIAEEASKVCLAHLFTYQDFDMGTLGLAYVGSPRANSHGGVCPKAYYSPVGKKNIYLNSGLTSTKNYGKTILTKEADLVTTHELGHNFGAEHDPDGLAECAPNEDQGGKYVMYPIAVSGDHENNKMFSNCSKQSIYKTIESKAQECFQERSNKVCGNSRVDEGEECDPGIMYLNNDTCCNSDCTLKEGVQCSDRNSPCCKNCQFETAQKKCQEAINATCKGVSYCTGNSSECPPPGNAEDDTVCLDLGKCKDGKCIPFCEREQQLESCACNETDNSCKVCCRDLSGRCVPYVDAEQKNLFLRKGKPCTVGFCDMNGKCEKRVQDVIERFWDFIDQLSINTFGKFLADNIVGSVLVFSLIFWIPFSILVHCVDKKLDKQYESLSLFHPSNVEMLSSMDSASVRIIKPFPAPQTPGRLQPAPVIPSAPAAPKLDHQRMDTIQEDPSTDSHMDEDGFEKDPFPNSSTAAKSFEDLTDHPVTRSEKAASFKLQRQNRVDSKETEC
ADAM10 counter = counter-screen for ADAM17 exosite inhibitors: inhibitors of human ADAM10 | shares compounds with ADAM17 inh | recombinant ADAM10, EDANS/DABCYL FRET peptide cleavage, 3 h | inhibition, % at 6.95 µM | hit rate 47% among 2,900 | AID 743256;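 active means mean inhibition over the triplicate runs exceeds the activity threshold set in the earlier primary screen, cut at about 20% in these data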
ADAM17 confirm = human ADAM17 inhibition, confirmation; shares compounds with ADAM17 inh; hit rate 65% among 2,900; AID 743257; inhibition, % at 6.95 µM; recombinant ADAM17, EDANS/DABCYL QFRET peptide cleavage;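 active means mean inhibition across replicates above the hit cutoff set in the primary screen, cut at about 8.5% in these data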
Numbers stand for hits.

CCCCCC[C@@H](CN(CCCC)S(C)(=O)=O)c1ccccc1 was read as PLCg1 inh inactive, ADAM10 inh inactive, HGIII-sPLA2 inh inactive, PLCb3 inh inactive, proKLK7 act inactive, ADAM17 inh 55, ADAM10 counter inactive and ADAM17 confirm inactive.
For Cc1cccc(Nc2nnc(SCC(=O)c3ccc(Br)s3)s2)c1C the results were PLCg1 inh inactive, ADAM10 inh inactive, HGIII-sPLA2 inh inactive, PLCb3 inh inactive, proKLK7 act inactive, ADAM17 inh 12, ADAM10 counter inactive and ADAM17 confirm 12.
`COc1ccc(CNC(=O)C[C@@H]2C[C@H]3c4cc(NC(=O)NC5CCCC5)ccc4O[C@H]3[C@H](CO)O2)cc1` gave PLCg1 inh inactive, ADAM10 inh inactive, HGIII-sPLA2 inh inactive, PLCb3 inh inactive, proKLK7 act inactive, ADAM17 inh 9.1, ADAM10 counter inactive and ADAM17 confirm inactive.
`CCOC(=O)[C@]12CCCCC/C=C\1N(Cc1ccc(OC)cc1)C(=O)[C@H]2CC(=O)N1CCC(c2ccccc2)CC1` gave PLCg1 inh inactive, ADAM10 inh inactive, HGIII-sPLA2 inh inactive, PLCb3 inh inactive, proKLK7 act inactive, ADAM17 inh 9.4, ADAM10 counter inactive and ADAM17 confirm inactive.
Screening COc1ccc([C@H]2CC(=O)C=C(c3ccc(F)cc3OCc3ccccc3)C2)cc1OC returned PLCg1 inh inactive, ADAM10 inh inactive, HGIII-sPLA2 inh inactive, PLCb3 inh inactive, proKLK7 act inactive, ADAM17 inh 9.8, ADAM10 counter inactive and ADAM17 confirm inactive.
CC(OC(=O)c1ccco1)C(=O)NCc1ccc2c(c1)OCO2 (configuration not stated) was read as PLCg1 inh inactive, ADAM10 inh inactive, HGIII-sPLA2 inh inactive, PLCb3 inh inactive, proKLK7 act inactive and ADAM17 inh inactive.
Cc1ccc(C)c2nc3sc(C(=O)N4CCOCC4)c(N)c3cc12 was read as PLCg1 inh inactive, ADAM10 inh inactive, HGIII-sPLA2 inh inactive, PLCb3 inh inactive, proKLK7 act inactive and ADAM17 inh inactive.
`Cc1onc(-c2ccccc2Cl)c1C(=O)Nc1ccc2c(c1)OCO2` gave PLCg1 inh inactive, ADAM10 inh inactive, HGIII-sPLA2 inh inactive, PLCb3 inh inactive, proKLK7 act inactive, ADAM17 inh 10, ADAM10 counter inactive and ADAM17 confirm inactive.
For CS(=O)(=O)N[C@@H]1C[C@@H]2O[C@H](CO)CC[C@@H]2O[C@@H]1CCc1ccc(/C=C/c2ccccc2)cc1 the results were PLCg1 inh inactive, ADAM10 inh inactive, HGIII-sPLA2 inh inactive, PLCb3 inh inactive, proKLK7 act inactive and ADAM17 inh inactive.
For COc1ccc(OC)c(NC(=O)COC(=O)c2c3c(nc4ccccc24)CCCC3)c1 the results were PLCg1 inh inactive, ADAM10 inh inactive, HGIII-sPLA2 inh inactive, PLCb3 inh inactive, proKLK7 act inactive, ADAM17 inh 11, ADAM10 counter inactive and ADAM17 confirm 14.
Cn1c(=O)c2c(ncn2CC(=O)Nc2nc(-c3ccc(F)c(F)c3)cs2)n(C)c1=O was read as PLCg1 inh inactive, ADAM10 inh inactive, HGIII-sPLA2 inh inactive, PLCb3 inh inactive, proKLK7 act inactive, ADAM17 inh 8.8, ADAM10 counter inactive and ADAM17 confirm inactive.
Screening C=C(C)/C=C1/C(Cc2ccccc2)N(CC2CC2)C(=N)N1C(=O)OCc1ccccc1 (configuration not stated) returned PLCg1 inh inactive, ADAM10 inh inactive, HGIII-sPLA2 inh inactive, PLCb3 inh inactive, proKLK7 act inactive and ADAM17 inh inactive.
Screening CCOC(=O)c1cccc(NC(=O)CN(C)S(=O)(=O)c2ccc(Cl)s2)c1 returned PLCg1 inh inactive, ADAM10 inh inactive, HGIII-sPLA2 inh inactive, PLCb3 inh inactive, proKLK7 act inactive and ADAM17 inh inactive.
For C/C(CC(=O)Nc1ccc(Br)cc1)=N\NC(=O)c1cccc(O)c1 the results were PLCg1 inh inactive, ADAM10 inh inactive, HGIII-sPLA2 inh inactive, PLCb3 inh inactive, proKLK7 act inactive, ADAM17 inh 10.0, ADAM10 counter inactive and ADAM17 confirm inactive.
Screening COc1cccc(C(=O)N[C@H](C(=O)N2CCC[C@H]2C(=O)NCc2ccccc2)c2ccccc2)c1 returned PLCg1 inh inactive, ADAM10 inh inactive, HGIII-sPLA2 inh inactive, PLCb3 inh inactive, proKLK7 act inactive and ADAM17 inh inactive.
CC(=O)c1cccc(NC(=O)CN(c2ccc(C)cc2)S(=O)(=O)c2cccc3nonc23)c1 was read as PLCg1 inh inactive, ADAM10 inh 22.8, HGIII-sPLA2 inh inactive, PLCb3 inh inactive, proKLK7 act inactive, ADAM17 inh 11.8, ADAM10 counter 25.2 and ADAM17 confirm 15.1.
`CCCN1CCC(NC(=S)Nc2ccc(OC)c(OC)c2)CC1` gave PLCg1 inh inactive, ADAM10 inh inactive, HGIII-sPLA2 inh inactive, PLCb3 inh inactive, proKLK7 act inactive and ADAM17 inh inactive.
Screening COc1ccc(C)cc1S(=O)(=O)N(CC(=O)N1CCCC1)c1ccc(C)cc1 returned PLCg1 inh inactive, ADAM10 inh inactive, HGIII-sPLA2 inh inactive, PLCb3 inh inactive, proKLK7 act inactive and ADAM17 inh inactive.
O=C(NNS(=O)(=O)c1ccccc1[N+](=O)[O-])c1ccccc1Cl was read as PLCg1 inh inactive, ADAM10 inh inactive, HGIII-sPLA2 inh inactive, PLCb3 inh inactive, proKLK7 act inactive and ADAM17 inh inactive.
Screening COC(=O)[C@]12C[C@H](CC(=O)N3CCCCC3)C(=O)N(Cc3ccco3)C1=C[C@H](COCc1ccccc1)O[C@@H]2C returned PLCg1 inh inactive, ADAM10 inh inactive, HGIII-sPLA2 inh inactive, PLCb3 inh inactive, proKLK7 act inactive and ADAM17 inh inactive.
Screening COc1ccc(C(=O)Nc2ccc(S(=O)(=O)N3CCc4ccccc43)cc2)cc1 returned PLCg1 inh inactive, ADAM10 inh inactive, HGIII-sPLA2 inh inactive, PLCb3 inh inactive, proKLK7 act inactive, ADAM17 inh 9.2, ADAM10 counter 21.5 and ADAM17 confirm 14.8.
Screening Cc1no[n+]([O-])c1COc1ccc(/C=C2\NC(=S)NC2=O)cc1 returned PLCg1 inh inactive, ADAM10 inh inactive, HGIII-sPLA2 inh inactive, PLCb3 inh inactive, proKLK7 act inactive and ADAM17 inh inactive.
CC(C)c1ccc(NC(=O)C2CCCN(S(=O)(=O)c3ccc4c(c3)C(C)(C)C(=O)N4C)C2)cc1 (configuration not stated) was read as PLCg1 inh inactive, ADAM10 inh inactive, HGIII-sPLA2 inh inactive, PLCb3 inh inactive, proKLK7 act inactive, ADAM17 inh 9.6, ADAM10 counter inactive and ADAM17 confirm 8.8.
